Data taken from the supplement of paper PMC11732987, “Enantioselective OTUD7B fragment discovery through chemoproteomics screening and high-throughput optimisation” (Communications Chemistry, 2025).

Key:
Test in all cases: log2 ratio of Biotin-Ahx-Ub-VS probe labelling (fragment/DMSO); higher = less target engagement (more negative = stronger competition), active = hit call of the paper (q ≤ 0.05, log2 ratio ≤ -1)
Conditions in all cases: compound concentration: 200 uM; treatment time: 3 h
USP19 = target: T1, USP19 (UniProt O94966)
T1 sequence (whole entry): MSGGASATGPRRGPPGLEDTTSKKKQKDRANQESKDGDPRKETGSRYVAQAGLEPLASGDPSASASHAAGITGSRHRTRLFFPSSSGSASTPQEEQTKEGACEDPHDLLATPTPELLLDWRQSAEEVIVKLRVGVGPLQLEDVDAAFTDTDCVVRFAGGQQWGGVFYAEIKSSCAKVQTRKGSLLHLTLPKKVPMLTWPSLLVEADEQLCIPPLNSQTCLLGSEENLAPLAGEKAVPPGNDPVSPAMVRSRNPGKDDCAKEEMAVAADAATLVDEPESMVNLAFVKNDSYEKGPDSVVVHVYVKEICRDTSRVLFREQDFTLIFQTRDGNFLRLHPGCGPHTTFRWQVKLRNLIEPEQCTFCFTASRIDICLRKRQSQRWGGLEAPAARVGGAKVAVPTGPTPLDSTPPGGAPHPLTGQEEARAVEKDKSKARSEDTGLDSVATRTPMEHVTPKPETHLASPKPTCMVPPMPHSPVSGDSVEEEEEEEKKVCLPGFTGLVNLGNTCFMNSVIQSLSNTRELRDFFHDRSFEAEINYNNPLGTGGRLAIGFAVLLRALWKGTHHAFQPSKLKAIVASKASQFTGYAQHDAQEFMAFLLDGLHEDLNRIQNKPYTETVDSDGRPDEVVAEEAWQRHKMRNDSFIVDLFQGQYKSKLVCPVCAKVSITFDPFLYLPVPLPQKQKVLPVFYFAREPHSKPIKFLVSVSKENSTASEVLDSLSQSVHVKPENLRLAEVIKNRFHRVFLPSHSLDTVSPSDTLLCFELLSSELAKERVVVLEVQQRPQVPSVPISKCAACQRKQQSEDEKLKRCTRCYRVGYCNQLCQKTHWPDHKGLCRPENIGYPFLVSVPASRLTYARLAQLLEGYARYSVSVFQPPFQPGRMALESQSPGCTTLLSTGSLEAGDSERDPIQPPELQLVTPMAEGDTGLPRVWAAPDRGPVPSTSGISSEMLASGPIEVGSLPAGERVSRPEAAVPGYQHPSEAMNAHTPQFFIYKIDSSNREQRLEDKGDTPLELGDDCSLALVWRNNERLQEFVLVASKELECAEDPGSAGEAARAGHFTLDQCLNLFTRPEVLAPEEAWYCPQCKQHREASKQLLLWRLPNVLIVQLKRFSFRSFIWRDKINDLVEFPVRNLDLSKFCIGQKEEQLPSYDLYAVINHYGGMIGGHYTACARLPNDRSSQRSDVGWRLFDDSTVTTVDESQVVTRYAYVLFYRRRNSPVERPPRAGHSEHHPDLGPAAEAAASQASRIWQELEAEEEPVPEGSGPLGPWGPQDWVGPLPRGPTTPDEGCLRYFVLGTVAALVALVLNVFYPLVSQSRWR
In short: (§1)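 HEK293T lysate, 495 µg per sample in Tris/CHAPS/IGEPAL buffer with protease inhibitors, was treated in triplicate with fragment at 200 µM or vehicle for 3 h and then with Biotin-Ahx-Ub-VS at 0.5 µM final for 1 h. Labelled DUBs were NeutrAvidin-enriched, digested with LysC and trypsin, and run by diaPASEF LC-MS/MS. Spectronaut label-free quantities were global-median-normalised, and values are average log2 fragment/vehicle ratios by unpaired t-test on proteins with ≥2 unique peptides.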

USP22 = target: T2, USP22 (UniProt Q9UPT9)
T2 sequence (whole entry): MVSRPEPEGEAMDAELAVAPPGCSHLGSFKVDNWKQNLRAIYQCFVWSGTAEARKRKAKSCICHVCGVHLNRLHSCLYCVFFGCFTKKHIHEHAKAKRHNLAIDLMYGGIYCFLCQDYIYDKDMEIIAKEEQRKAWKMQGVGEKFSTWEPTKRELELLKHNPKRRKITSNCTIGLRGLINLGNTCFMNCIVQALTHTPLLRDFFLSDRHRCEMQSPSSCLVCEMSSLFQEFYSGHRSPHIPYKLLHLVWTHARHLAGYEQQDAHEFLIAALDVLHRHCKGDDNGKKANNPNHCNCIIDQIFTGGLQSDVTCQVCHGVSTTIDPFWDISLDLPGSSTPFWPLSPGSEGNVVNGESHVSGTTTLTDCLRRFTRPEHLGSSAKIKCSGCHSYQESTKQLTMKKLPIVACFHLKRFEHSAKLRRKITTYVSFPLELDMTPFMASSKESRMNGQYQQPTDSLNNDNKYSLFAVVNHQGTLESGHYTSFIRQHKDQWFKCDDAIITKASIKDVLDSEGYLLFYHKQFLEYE
In short: as §1

USP24 = USP24 (UniProt Q9UPU5)
In short: as §1

USP25 = target: T3, USP25 (UniProt Q9UHP3)
T3 sequence (whole entry): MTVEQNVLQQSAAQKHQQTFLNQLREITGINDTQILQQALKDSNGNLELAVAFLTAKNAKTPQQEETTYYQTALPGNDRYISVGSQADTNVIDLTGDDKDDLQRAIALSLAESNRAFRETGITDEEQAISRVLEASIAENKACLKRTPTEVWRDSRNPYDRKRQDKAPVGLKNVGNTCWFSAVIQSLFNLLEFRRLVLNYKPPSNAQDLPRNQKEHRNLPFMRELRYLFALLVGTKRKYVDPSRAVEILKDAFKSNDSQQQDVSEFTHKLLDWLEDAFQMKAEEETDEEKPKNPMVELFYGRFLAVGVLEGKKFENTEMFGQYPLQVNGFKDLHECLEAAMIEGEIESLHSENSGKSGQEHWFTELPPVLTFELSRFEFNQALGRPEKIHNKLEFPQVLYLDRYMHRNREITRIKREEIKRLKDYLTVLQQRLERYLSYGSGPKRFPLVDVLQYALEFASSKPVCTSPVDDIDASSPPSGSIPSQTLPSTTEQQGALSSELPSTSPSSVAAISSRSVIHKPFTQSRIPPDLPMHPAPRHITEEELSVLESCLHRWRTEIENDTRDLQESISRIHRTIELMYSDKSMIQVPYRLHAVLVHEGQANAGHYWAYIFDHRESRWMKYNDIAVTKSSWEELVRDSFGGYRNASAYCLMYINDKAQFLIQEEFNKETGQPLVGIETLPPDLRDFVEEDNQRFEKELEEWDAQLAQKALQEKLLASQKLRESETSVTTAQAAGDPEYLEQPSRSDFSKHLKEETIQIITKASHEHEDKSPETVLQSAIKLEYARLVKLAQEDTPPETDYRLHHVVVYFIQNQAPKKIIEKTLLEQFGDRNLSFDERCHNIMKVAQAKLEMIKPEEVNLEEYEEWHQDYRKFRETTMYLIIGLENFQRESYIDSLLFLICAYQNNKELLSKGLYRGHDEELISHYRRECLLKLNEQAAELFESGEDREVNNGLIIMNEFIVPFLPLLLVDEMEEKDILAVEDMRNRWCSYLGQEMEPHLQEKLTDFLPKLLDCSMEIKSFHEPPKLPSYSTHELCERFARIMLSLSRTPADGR
In short: as §1

USP28 = target: T4, USP28 (UniProt Q96RU2)
T4 sequence (whole entry): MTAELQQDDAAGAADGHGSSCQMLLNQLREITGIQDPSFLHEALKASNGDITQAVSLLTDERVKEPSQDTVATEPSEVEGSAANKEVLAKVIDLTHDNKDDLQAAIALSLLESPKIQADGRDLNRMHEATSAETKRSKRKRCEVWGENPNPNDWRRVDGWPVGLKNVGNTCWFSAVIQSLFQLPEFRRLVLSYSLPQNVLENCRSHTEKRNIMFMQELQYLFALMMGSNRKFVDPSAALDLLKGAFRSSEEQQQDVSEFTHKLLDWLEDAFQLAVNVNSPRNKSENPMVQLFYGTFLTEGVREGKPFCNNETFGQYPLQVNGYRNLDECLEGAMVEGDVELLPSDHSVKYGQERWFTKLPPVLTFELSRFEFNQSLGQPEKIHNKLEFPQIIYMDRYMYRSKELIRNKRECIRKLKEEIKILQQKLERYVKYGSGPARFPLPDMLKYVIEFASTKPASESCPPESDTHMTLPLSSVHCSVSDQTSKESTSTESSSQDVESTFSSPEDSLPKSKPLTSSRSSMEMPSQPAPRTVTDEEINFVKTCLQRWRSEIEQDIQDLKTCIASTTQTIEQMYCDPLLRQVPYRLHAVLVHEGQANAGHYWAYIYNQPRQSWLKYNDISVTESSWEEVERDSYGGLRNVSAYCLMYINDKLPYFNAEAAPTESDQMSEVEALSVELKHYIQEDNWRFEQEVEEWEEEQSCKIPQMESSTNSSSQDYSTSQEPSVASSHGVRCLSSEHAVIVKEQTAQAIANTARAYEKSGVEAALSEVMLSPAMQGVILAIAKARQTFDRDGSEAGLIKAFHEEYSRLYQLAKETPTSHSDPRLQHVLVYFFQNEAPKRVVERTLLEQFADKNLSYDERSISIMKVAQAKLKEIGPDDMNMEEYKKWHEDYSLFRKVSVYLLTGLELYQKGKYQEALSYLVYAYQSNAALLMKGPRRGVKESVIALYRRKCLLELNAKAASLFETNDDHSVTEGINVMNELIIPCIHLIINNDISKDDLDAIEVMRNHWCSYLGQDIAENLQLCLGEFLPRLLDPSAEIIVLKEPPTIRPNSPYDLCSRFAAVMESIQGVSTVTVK
In short: as §1

Measured: log2 ratio of Biotin-Ahx-Ub-VS probe labelling

Sequence of USP24 (Q9UPU5 whole entry): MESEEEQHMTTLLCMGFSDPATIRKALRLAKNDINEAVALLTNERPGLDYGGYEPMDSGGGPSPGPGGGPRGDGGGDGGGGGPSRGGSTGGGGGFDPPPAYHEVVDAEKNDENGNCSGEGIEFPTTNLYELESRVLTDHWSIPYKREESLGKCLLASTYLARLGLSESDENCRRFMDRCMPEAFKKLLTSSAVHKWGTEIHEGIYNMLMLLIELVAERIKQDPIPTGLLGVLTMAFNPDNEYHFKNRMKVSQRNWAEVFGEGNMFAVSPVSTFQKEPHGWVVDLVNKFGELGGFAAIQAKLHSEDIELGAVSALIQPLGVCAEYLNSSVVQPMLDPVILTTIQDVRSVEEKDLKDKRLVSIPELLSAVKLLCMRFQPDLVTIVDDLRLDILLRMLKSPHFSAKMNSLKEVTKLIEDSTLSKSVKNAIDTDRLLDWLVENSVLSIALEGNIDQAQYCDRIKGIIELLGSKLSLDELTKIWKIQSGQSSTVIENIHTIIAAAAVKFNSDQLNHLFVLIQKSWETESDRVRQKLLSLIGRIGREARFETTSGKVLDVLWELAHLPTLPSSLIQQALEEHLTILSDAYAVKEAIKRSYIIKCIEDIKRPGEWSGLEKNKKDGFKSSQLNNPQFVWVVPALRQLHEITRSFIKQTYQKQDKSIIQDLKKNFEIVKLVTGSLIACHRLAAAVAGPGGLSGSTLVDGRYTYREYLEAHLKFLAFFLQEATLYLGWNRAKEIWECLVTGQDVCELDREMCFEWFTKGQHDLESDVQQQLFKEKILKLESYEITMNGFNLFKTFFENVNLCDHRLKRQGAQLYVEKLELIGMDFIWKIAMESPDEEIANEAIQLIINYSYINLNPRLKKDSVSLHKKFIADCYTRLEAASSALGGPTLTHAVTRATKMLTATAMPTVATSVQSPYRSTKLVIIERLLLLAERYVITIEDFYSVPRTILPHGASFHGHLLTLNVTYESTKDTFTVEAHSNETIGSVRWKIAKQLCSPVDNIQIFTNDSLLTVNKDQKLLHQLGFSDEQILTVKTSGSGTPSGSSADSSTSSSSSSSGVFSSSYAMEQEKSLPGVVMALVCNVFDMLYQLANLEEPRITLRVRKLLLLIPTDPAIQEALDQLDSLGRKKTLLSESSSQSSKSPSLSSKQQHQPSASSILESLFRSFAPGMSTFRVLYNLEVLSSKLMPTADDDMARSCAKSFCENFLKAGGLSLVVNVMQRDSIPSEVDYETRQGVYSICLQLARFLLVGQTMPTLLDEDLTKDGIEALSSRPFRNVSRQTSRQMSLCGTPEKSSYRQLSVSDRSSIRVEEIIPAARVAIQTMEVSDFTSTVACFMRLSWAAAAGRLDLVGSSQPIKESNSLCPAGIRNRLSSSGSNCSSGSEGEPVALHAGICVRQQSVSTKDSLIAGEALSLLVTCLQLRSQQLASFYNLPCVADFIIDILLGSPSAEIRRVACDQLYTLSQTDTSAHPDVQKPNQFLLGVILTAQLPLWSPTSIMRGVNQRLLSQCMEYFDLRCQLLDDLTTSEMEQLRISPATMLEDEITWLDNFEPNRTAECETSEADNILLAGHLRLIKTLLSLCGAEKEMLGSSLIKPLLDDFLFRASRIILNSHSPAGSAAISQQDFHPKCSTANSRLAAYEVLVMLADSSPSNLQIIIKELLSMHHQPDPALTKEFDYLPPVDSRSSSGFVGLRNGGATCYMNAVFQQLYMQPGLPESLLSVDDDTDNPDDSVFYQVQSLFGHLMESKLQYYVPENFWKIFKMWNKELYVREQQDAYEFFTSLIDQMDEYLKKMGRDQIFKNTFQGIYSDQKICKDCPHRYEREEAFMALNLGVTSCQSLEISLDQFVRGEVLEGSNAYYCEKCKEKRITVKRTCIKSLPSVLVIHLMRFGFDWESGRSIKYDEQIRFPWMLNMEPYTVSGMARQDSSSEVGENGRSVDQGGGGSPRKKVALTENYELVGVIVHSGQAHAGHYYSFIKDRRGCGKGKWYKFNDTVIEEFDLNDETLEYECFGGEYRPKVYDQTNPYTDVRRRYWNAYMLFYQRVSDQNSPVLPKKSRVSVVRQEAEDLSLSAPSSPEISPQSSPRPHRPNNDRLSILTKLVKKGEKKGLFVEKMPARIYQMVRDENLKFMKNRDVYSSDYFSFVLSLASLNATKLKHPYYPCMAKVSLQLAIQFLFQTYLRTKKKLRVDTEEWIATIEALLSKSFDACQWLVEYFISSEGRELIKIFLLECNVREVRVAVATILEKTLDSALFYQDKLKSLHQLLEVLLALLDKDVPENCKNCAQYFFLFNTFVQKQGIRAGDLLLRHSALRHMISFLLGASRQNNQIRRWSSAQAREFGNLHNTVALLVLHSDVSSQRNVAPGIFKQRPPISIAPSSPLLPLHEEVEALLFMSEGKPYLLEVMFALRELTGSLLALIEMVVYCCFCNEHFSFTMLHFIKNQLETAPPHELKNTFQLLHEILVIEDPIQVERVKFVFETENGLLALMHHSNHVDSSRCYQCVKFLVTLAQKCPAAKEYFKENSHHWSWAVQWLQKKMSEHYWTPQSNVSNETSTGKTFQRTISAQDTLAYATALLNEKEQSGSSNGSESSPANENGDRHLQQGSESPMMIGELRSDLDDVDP

O=C(CCl)NCc1cccc(F)c1
inactive: USP19 -0.000373 | USP22 -0.171 | USP24 -0.154 | USP25 -0.362 | USP28 -0.556
